According to PubChem BioAssay AID1347422 (Sanford-Burnham Center for Chemical Genomics, 2020):
The full ranking holds about 1,000 compounds; the median of “thermal shift dTm” is about 0.19, and the highest 2% start at about 1.7. Shown is part of a subset that was picked to be rich in the highest values. Active and inactive are the calls of the source.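 How the source made its calls: active means mean rise in melting temperature of at least 1 degC over same-plate control wells; inactive means below that, where a call was filed.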

Each compound was assayed against Sulfhydryl oxidase 1 (Homo sapiens) (UniProt O00391) (assay: QSOX1 binders by thermal stabilization, confirmation, QSOX1 inhibitor project, biophysical, protein thermal shift, single concentration (AID 1347422;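 further: dTm is compound Tm minus mean Tm of DMSO-only wells on that plate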)). Settings: recombinant hQSOX1 thermal shift, Sypro Orange, at 25 µM, stronger effect = higher value.
Sequence of Sulfhydryl oxidase 1 (Homo sapiens) (O00391 whole entry, looked up): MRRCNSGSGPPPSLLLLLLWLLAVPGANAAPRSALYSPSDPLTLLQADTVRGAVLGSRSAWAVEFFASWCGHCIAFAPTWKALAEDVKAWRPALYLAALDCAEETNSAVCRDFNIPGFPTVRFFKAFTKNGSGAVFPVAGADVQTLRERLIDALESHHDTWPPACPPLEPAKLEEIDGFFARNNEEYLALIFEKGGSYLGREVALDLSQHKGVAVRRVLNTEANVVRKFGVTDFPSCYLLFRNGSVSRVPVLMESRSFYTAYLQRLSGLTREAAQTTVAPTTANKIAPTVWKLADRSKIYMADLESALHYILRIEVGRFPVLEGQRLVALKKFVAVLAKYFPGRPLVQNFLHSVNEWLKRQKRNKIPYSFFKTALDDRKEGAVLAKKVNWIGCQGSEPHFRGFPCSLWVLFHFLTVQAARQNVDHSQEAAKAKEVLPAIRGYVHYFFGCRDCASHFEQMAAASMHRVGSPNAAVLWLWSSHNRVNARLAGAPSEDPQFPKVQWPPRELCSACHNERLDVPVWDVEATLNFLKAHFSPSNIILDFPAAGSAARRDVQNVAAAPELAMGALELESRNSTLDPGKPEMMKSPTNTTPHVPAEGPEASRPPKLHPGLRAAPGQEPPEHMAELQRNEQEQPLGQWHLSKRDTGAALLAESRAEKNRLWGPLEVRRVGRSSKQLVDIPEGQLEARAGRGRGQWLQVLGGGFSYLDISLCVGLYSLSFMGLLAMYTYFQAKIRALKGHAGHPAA

Point of comparison: `Cc1ncc(CNc2ccc(-c3nc4ccccc4[nH]3)cc2)cn1`, thermal shift dTm 0.14 °C. Against it:
- Cc1ccccc1OCc1nc(-c2cccc(NC(=O)c3ccco3)c2)no1 — higher, 0.57 °C
- Nc1cccc(/C=C/C(=O)c2ccccc2)c1 — higher, 0.57 °C
- O=C(NC1CC(=O)N(Cc2cccc3ccccc23)C1)C(=O)c1ccccc1 (configuration not stated) — higher, 0.23 °C
- O=C(Nc1ccc(Cl)cc1)Nc1ccccc1OC(F)F — higher, 0.25 °C
- COc1ccccc1C(=O)NC(=S)Nc1ccc(NC(=O)C(C)C)cc1 — lower, 0.11 °C
- O=c1c2ccccc2ncn1CCCOc1ccc2ccccc2c1Br — lower, 0.11 °C
- COc1ccc(Cl)cc1NC(=S)Nc1c(C)nn(Cc2c(F)cccc2Cl)c1C — higher, 0.81 °C
- CCCOC(=O)c1c(NC(=O)C2CC=CCC2C(=O)O)sc(C)c1-c1ccc(F)cc1 (configuration not stated) — higher, 0.77 °C
- Cc1ccc(-n2[nH]c(CSc3nnnn3-c3ccccc3)cc2=O)cc1 — higher, 0.43 °C
- Cc1ccc(O)c(-c2cc(-c3ccccc3)n[nH]2)c1 — lower, 0.01 °C
- O=C(Nc1cccc(-c2noc(CCc3ccccc3)n2)c1)c1cccs1 — lower, 0.1 °C
- OCc1ccc(OCc2ccc(F)cc2)c(Br)c1 — higher, 0.58 °C
- COc1ccc2[nH]cc(CCNC(=O)c3ccc(OC(C)=O)cc3)c2c1 — higher, 0.81 °C
- COc1cccc(C(=O)NCCc2c[nH]c3ccc(C)cc23)c1 — lower, 0.07 °C
- NC(=O)c1ccc(NC(=O)C2CC2(c2ccccc2)c2ccccc2)cc1 (configuration not stated) — higher, 0.19 °C
- O=C(Nc1cccc(OCC2CCCO2)c1)c1cccs1 (configuration not stated) — lower, 0.09 °C
- COc1cccc(C(=O)Nc2nc3ccc(Cl)cc3s2)c1 — higher, 0.62 °C
- COc1ccc(C(=O)Oc2ccccc2Cl)cc1Br — lower, 0.06 °C
- COc1ccc(-c2nc(-c3cccs3)c(-c3cccs3)[nH]2)cc1 — higher, 0.25 °C
- c1csc(-c2nc(-c3cccs3)c(-c3cccs3)[nH]2)c1 — lower, 0.06 °C
- Cc1oc(-c2ccccc2NS(C)(=O)=O)nc1CN(C)Cc1ccc(OC(F)F)cc1 — higher, 0.18 °C
- Cc1cc(NC(=O)c2ccccn2)ccc1NC(=O)c1cc2ccccc2o1 — higher, 0.19 °C
- N#Cc1cccc(NC(=O)c2cc3ccccc3o2)c1 — higher, 0.32 °C
- O=C(Nc1cccc(OCc2ccccc2)c1)c1ccco1 — higher, 0.23 °C
- Cc1ccc(-c2noc(CNC(=O)C34CC5CC(CC(C5)C3)C4)n2)cc1 — higher, 0.16 °C
- O=C(CCSc1nc2sc3c(c2c(=O)[nH]1)CCCC3)Nc1ccccc1 — lower, 0.02 °C
- NC(=O)c1ccc(-c2ccc3[nH]ccc3c2)nc1 — higher, 0.79 °C
- Cc1cc2ncn(CCCOc3ccc(Cl)cc3)c2cc1C — lower, 0.11 °C
- CC(C)N(Cc1nc(-c2ccc(Cl)cc2)no1)S(=O)(=O)c1ccc(F)cc1 — lower, 0.02 °C
- CCc1ccc(NC(=O)Nc2ccc(Br)cn2)cc1 — lower, 0.09 °C
- COc1cccc(NC(=O)Nc2cccc3ccccc23)c1 — lower, 0.01 °C
- COc1ccc(NC(=O)Nc2ccc(C)cc2C)cc1 — lower, 0.05 °C
- COc1ccc(NC(=O)Nc2ccc(C)cc2)c(OC)c1 — higher, 0.2 °C
- COc1ccc(C)cc1NC(=O)Nc1ccc(NC(C)=O)cc1 — higher, 0.57 °C
- N/C(=N\c1nc(-c2cccs2)cc(C(F)(F)F)n1)Nc1ccc2c(c1)OCCO2 — higher, 0.35 °C
- COc1cccc(NC(=O)Nc2ccc(Cc3ccncc3)cc2)c1 — higher, 0.38 °C
- COc1ccc(NC(=O)Nc2cccnc2)cc1 — higher, 0.28 °C
- Cc1nnc(NC(=O)c2ccc(NC(=O)c3ccco3)cc2)s1 — higher, 0.7 °C
- CC(=O)Nc1ccc(NC(=O)c2nnn(-c3cccc(Cl)c3)c2N)cc1 — higher, 0.55 °C
- O=C(Nc1nccs1)c1ccccc1OCc1ccccc1 — higher, 0.37 °C
- CCc1sc(NC(=O)Cc2ccc(F)cc2)nc1-c1ccccc1 — higher, 0.17 °C
- O=S(=O)(NCCSC1CCCCC1)c1ccc(Cl)cc1 — lower, 0.11 °C
- O=C(CCc1ccccc1)Nc1cccc(-c2nc3ccccc3s2)c1 — higher, 0.59 °C
- Cc1ccccc1NC(=S)NCCC(c1ccccc1)c1ccccc1 — lower, 0.02 °C
- c1ccc(COc2ccc(-c3noc(-c4ccccn4)n3)cc2)cc1 — lower, 0.01 °C
- Cc1cc(OCCn2cc(C(=S)N3CCOCC3)c3ccccc32)ccc1Cl — lower, 0.02 °C
- COc1ccc2c(c1OC)C(=O)N(c1ccc(Cl)cc1)C2 — higher, 0.81 °C
- O=C(Nc1cccc(-c2nc3ccccc3[nH]2)c1)C1CCCO1 (configuration not stated) — lower, 0.02 °C
- COc1ccc(NC(=O)c2ccoc2)cc1Cl — higher, 0.23 °C
- COc1ccc(-c2noc(-c3cccc(NC(C)=O)c3)n2)cc1 — higher, 0.24 °C
- CSc1cccc(NC(=O)NCc2ccccn2)c1 — higher, 0.18 °C
- O=C(Nc1nc(-c2ccccc2)ns1)N1CCOc2ccc(Cl)cc2C1 — higher, 0.23 °C
- CCCN(CC1CC1)C(=O)c1cc(COc2ccc(OC)cc2Cl)on1 — lower, 0.09 °C
- CC(=O)Oc1ccc2cc(-c3ccc(Cl)cc3)c(=O)oc2c1 — lower, 0.11 °C
- CCCn1c(=O)[nH]c(=O)c2c(-c3cccc4ccccc34)ccnc21 — higher, 0.25 °C
- Cc1ccc(NC(=O)Nc2ccc(Br)cc2)nc1 — higher, 0.28 °C
- Cc1ccc2ccc(C(Nc3ccccn3)c3ccc(Cl)cc3)c(O)c2n1 (configuration not stated) — higher, 0.57 °C
- O=c1[nH]c(SCc2ccc(Cl)c(Cl)c2)nc2ccccc12 — lower, 0.11 °C

In the case of `COc1ccc(/C=C/C(=O)Nc2cccc(C(C)=O)c2)cc1`, the thermal shift dTm is reported as 1.18 °C (active).
With `COc1ccc(C(=O)/C=C/c2cccc(OC)c2)cc1` the thermal shift dTm was 2.07 °C (active).
`COc1ccc(C)cc1NC(=O)Nc1ccc(OC(F)F)c(Cl)c1` was tested, and the thermal shift dTm was -0.79 °C (inactive).
For `CCCc1cc(=O)[nH]c(SCC(=O)Nc2nc(-c3ccccc3)cs2)n1`, the thermal shift dTm was 1.07 °C (active).
With `CC1Oc2ccc(-c3csc(NC(=O)COc4ccc(Cl)cc4)n3)cc2NC1=O` (configuration not stated) the thermal shift dTm was -0.1 °C (inactive).
For `Cc1[nH]nc(-c2ccc(O)c(O)c2O)c1Oc1ccc(F)cc1`, the thermal shift dTm was -5.32 °C (inactive).
For `Cc1ccc(-c2cc(-c3ccc(F)cc3)n[nH]2)c(O)c1`, the thermal shift dTm was 1.84 °C (active).
For `O=C(/C=C/c1ccco1)NCc1cccc(CNC(=O)/C=C/c2ccco2)c1`, the thermal shift dTm was 1.04 °C (active).
In the case of `CCCC(=O)NC(c1ccccc1OC)c1c(OC(=O)COc2ccccc2)ccc2ccccc12` (configuration not stated), the thermal shift dTm is reported as -0.13 °C (inactive).
In the case of `COc1ccc2[nH]cc(CCNC(=O)c3cccc(Cl)c3)c2c1`, the thermal shift dTm is reported as 1.74 °C (active).
In the case of `Fc1ccc(-c2nc(-c3cccs3)c(-c3cccs3)[nH]2)cc1`, the thermal shift dTm is reported as 3.34 °C (active).
For `CC(=O)Nc1ccc(NC(=O)c2cc3ccccc3o2)cc1`, the thermal shift dTm was 1.73 °C (active).
`COc1ccc(OC)c(NC(=O)Nc2cccc(NC(C)=O)c2)c1` was tested, and the thermal shift dTm was 1.91 °C (active).
`COc1ccc(NC(=O)Nc2ccc(C(C)=O)cc2)c(C)c1` was tested, and the thermal shift dTm was 2.14 °C (active).
`COc1ccc(NC(=O)Nc2cccc(Cn3cc(Cl)cn3)c2)cc1` was tested, and the thermal shift dTm was 2.14 °C (active).
For `CC(=O)Nc1ccc(C(=O)CSc2ccc3ccccc3n2)cc1`, the thermal shift dTm was 1.22 °C (active).
With `Cc1ccc(NC(=O)Nc2ccc3snnc3c2)cc1` the thermal shift dTm was -0.45 °C (inactive).
With `C=CCc1c(C)nc2c(-c3ccccc3)cnn2c1NCc1cccnc1` the thermal shift dTm was -0.08 °C (inactive).
For `c1cc(NCc2ccc3c(c2)OCO3)cc(-c2nc3ccccc3[nH]2)c1`, the thermal shift dTm was 2.39 °C (active).
In the case of `COc1ccc(C(=O)Nc2ccc(Cl)c(C)n2)cc1Cl`, the thermal shift dTm is reported as 1.85 °C (active).
For `COc1ccc(C(=O)Nc2ccc(NC(C)=O)cc2)cc1C`, the thermal shift dTm was 1.48 °C (active).
In the case of `O=C(CN(c1ccccc1F)S(=O)(=O)c1ccccc1)Nc1ccc(F)cc1F`, the thermal shift dTm is reported as -0.03 °C (inactive).
`Cc1cc(N(C)C)nc(N2CCN(C(=O)Nc3cccc(F)c3)CC2)n1` was tested, and the thermal shift dTm was -0.08 °C (inactive).
